Eya2 phos inh = inhibitors of human Eya2 phosphatase activity; hit rate 0.006% among 330,000; O00167; recombinant Eya2, OMFP fluorescence dephosphorylation (OMFP is methylfluorescein phosphate); Potency, µM (series often up to 76.9 µM), inactives show at the highest dose activity, negative = inhibition, hits mostly inhibitors; AID 488837; also: potency is read from the fitted curve at half-maximal effect; % is scaled to controls: 0 for no effect and ±100 for the full control effect
Target sequence (O00167 whole entry, looked up): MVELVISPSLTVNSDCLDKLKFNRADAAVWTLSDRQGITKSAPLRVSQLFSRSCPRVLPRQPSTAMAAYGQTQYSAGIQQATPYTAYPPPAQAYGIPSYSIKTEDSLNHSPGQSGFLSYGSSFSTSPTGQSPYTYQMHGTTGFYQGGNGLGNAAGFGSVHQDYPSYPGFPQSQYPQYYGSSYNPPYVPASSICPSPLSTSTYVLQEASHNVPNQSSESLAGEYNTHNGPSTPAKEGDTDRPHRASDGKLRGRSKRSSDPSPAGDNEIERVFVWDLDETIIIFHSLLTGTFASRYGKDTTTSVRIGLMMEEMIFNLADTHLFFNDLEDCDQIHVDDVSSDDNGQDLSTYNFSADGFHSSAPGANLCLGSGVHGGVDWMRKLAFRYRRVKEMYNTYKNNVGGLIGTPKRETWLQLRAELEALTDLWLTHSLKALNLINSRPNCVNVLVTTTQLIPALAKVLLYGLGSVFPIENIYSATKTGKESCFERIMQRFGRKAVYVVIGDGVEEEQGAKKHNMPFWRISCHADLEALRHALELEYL
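Eya2 (0.2 uM) preincubated 10 min at ambient with compound, then OMFP substrate added at 50 uM; 10 min reaction in 50 mM HEPES pH 7.5, 50 mM NaCl, 5 uM MgCl2, 0.05% BSA, 1 mM DTT. Fluorescence read at Ex 485/Em 525 nm.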
IDH1 R132H inh = inhibitors of human mutant IDH1 R132H; O75874; IDH1-R132H enzyme, NADPH consumption, diaphorase/resazurin fluorescence; Potency, µM (doses to about 76.6 µM), inactives show top-dose activity change, negative = inhibition, hits mostly inhibitors; hit rate 0.093% among 390,000; AID 602179; also: potency is read from the fitted curve at half-maximal effect; % is scaled to controls: 0 for no effect and ±100 for the full control effect; nearly all actives have a fitted effect of over 65% in size
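IDH1-R132H (0.5 ug/mL dispensed) in pH 7.5 Tris buffer was preincubated 30 min with compound, then given a substrate mix of 0.016 mM NADPH and 2 mM alpha-KG for 80 min at room temperature; remaining NADPH was read by diaphorase/resazurin fluorescence.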
RGS4 inh = inhibitors of human regulator of G protein signaling 4 | Potency, µM (series often up to 114 µM), for the others: top-dose activity change, negative = inhibition, actives largely listed as inhibitors | hit rate 0.039% among 390,000 | Transcreener GDP fluorescence polarization, RGS4-accelerated GTP hydrolysis | P49798; also: potency is read from the fitted curve at half-maximal effect; % is scaled to controls: 0 for no effect and ±100 for the full control effect; nearly all actives have a fitted effect of over 75% in size
Target sequence (P49798 whole entry, looked up): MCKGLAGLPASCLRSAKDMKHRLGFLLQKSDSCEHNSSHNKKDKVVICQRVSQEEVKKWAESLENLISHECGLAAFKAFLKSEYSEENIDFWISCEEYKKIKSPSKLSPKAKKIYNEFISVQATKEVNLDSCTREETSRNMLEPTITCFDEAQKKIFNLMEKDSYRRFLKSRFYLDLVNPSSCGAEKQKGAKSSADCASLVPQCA
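MLSMR compounds (23 nl, pin-transferred) preincubated 10 min at room temperature with a 500nM (2x) first reagent, then RGS4 at 900nM (2x) plus Transcreener GDP mix added; fluorescence polarization (620/688 nm) read before and after 90 min at 30 °C.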
TrxR1 substrate = is turned over as a substrate by rat TrxR1; O89049; purified TrxR1 substrate turnover, NADPH consumption readout; Potency, µM (doses to about 114 µM), for inactives: top-dose activity change, negative = substrate turnover; hit rate 0.01% among 390,000; AID 588456; also: potency is read from the fitted curve at half-maximal effect; % is scaled to controls: 0 for no effect and ±100 for the full control effect; nearly all actives have a fitted effect of over 50% in size
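Rat TrxR1, dispensed at 90 nM, was prereduced with 400 uM NADPH (final) for 5 min at ~22 deg C, then incubated with compound 15 min before 400 uM selenite. A first-read NADPH fluorescence drop versus no-compound background flagged substrates.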
TrxR1 inh = inhibitors of rat thioredoxin reductase 1 | recombinant rTrxR1, NADPH fluorescence consumption, selenite substrate | O89049 | Potency, µM (series often up to 114 µM), inactives show top-dose activity change, negative = inhibition, hits mostly inhibitors | hit rate 1% among 390,000; also: potency is read from the fitted curve at half-maximal effect; % is scaled to controls: 0 for no effect and ±100 for the full control effect; nearly all actives have a fitted effect of over 65% in size
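Rat TrxR1 (90 nM in the dispensed reagent) was pre-reduced with 400 uM NADPH for 5 min at room temperature, then incubated with compound for 15 min. After 400 uM selenite was added, NADPH fluorescence (Ex 340/Em 450 nm) was followed for 8 min.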
Resorufin autofl = counter-screen for mutant IDH1 inhibitors: fluorescence interference; shares compounds with IDH1 R132H inh; Resorufin detection reagent fluorescence interference, cell-free; inhibition of signal, % at 51.2 µM; 750 tested, under 10 active; AID 623980;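 also: 0% = wells with normal resorufin and full inhibition = wells lacking resorufin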
WT IDH1 inh = wild-type IDH1 (human) inhibition counterscreen; shares compounds with IDH1 R132H inh; WT IDH1 enzyme, NADPH diaphorase/resazurin fluorescence; Potency, µM (top dose mostly 115 µM), inactives show top-dose activity change, negative = inhibition, most hits filed as inhibitors; hit rate 9% among 750;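 also: potency is read from the fitted curve at half-maximal effect; 0% = full WT IDH1 enzyme control and full inhibition = no enzyme wells; nearly all actives have a fitted effect of over 55% in size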
IDH1 R132H conf = inhibits human mutant IDH1 enzyme in cherrypick confirmation; AID 624002; IDH1 R132H enzyme, NADPH diaphorase/resazurin fluorescence; hit rate 83% among 750; Potency, µM (highest dose often 76.6 µM), for inactives: at the highest dose activity change, negative = inhibition, most hits filed as inhibitors; shares compounds with IDH1 R132H inh; also: potency is read from the fitted curve at half-maximal effect; nearly all actives have a fitted effect of over 50% in size
Numbers without * were called inactive; u = inconclusive; x = not tested or not shown; ! = not confirmed by another sample; [ ] = remark or other dose. Only some compounds are listed: those with a hit (about 1.1% of all), similar ones and a draw of the others. Calls follow the shape of the dose curve; as a rule, active = well fitted curve in the direction sought with a large enough effect; inconclusive = small, poorly fitted or top-dose-only effect, or another doubt; inactive = no such curve, though single readings can be large; an effect the other way counts as inactive or inconclusive.

SMILES | Eya2 phos inh | IDH1 R132H inh | RGS4 inh | TrxR1 substrate | TrxR1 inh | Resorufin autofl | WT IDH1 inh | IDH1 R132H conf
CN(C(=O)c1ccncc1)c1nnc(-c2ccccn2)s1 | 22% | -9% | -3% | 19% | u | x | x | x
CCOc1ccc2[nH]c(=O)c(CN(CC3COCCO3)C(=O)C3CC3)cc2c1 (stereo unspecified) | -2% | 2% | -27% | 20%[11.4 µM] | 17%[11.4 µM] | x | x | x
CC(=O)c1cccc(N(C(=O)c2ccco2)C(C(=O)NC2CCCCC2)c2ccc(C)o2)c1 (stereo unspecified) | -18% | u | -34% | 8%[57.1 µM] | -7%[57.1 µM] | 1 | 1% | 40µM*
Cc1ccc(S(=O)(=O)CC(CN2CCOCC2)N2CCOCC2)cc1 (stereo unspecified) | -1% | -8% | -17% | 8%[57.1 µM] | 6%[57.1 µM] | x | x | x
CN(C)S(=O)(=O)c1ccc(C(=O)OCc2nnc(-c3ccccc3)o2)cc1 | 5% | 13% | -44% | -3% | 11% | x | x | x
CNC(=O)/C(C#N)=C/c1c(N(Cc2ccccc2)Cc2ccccc2)nc2c(C)cccn2c1=O | -19% | 52µM* | -15% | -11% | 18%[57.1 µM] | -1 | 2% | 14µM*
Cc1ccc(S(=O)(=O)Oc2ccc3c(c2)O/C(=C\c2cccnc2)C3=O)cc1 | 12% | u | 0% | 0% | 5% | -10 | -3% | 25µM*
C[C@H]1CN([C@@H](C)CO)C(=O)c2cccc(NC(=O)Nc3ccc(C(F)(F)F)cc3)c2O[C@@H]1CN(C)S(=O)(=O)c1ccccc1 | -15% | u | 34% | -12% | 5% | 2 | -14% | u
O=C(CSc1ccc2nnc(-c3ccccc3)n2n1)NCc1ccco1 | -15% | -6% | -9% | -1% | u | x | x | x
Cc1onc(-c2c(Cl)cccc2Cl)c1C(=O)NCc1cccs1 | 0% | 4% | -23% | -13% | 9%[57.1 µM] | x | x | x
Cc1ccc(C(C(=O)NC2CCCCC2)N(Cc2ccco2)C(=O)C2COc3ccccc3O2)o1 (stereo unspecified) | -22% | u | -8% | -7% | 10% | 0 | -3% | 13µM*
Nc1nc(Br)c2ccccc2c1-c1ccccc1 | u | 5% | -21% | 4%[57.1 µM] | 21%[57.1 µM] | x | x | x
O=C(NCc1ccco1)C(c1ccccc1)N(C(=O)Cc1cccs1)c1ccccc1F (stereo unspecified) | -14% | 21µM* | 3% | -9% | -12% | -4 | -1% | 14µM*
CC1CCC(NC(=O)C2CCN(c3nc4ccccc4s3)CC2)CC1 (stereo unspecified) | -13% | -4% | -23% | 14%[0.0914 µM] | 26%[57.1 µM] | x | x | x
CCOc1ccc(N(CC(=O)NC2CCCCCC2)S(=O)(=O)c2ccccc2)cc1 | -14% | 3% | -7% | -5% | -6% | x | x | x
O=C(/C=C/c1cccc([N+](=O)[O-])c1)OC1CCCCC1=O (stereo unspecified) | 6% | 2% | 16%[11.4 µM] | -6% | -17% | x | x | x
Cc1ccc(C(C(=O)NC2CCCCC2)N(Cc2ccco2)C(=O)Cn2cnc3ccccc32)cc1 (stereo unspecified) | 3% | 29µM* | 5%[11.4 µM] | -9% | u | -5 | -2% | 13µM*
Cc1ccnc(SCc2cc(=O)c(OC(=O)c3cc([N+](=O)[O-])ccc3Cl)co2)n1 | 2% | 11% | -14% | 2% | -19% | x | x | x
CCN(C[C@H]1N[C@@](C)(C(=O)OC)[C@H]2C(=O)N(C)C(=O)[C@@H]12)C(=O)Nc1ccc(C)cc1 | 10% | 6% | -12% | 3% | 20% | x | x | x
COc1ccc(-c2nn(-c3ccccc3)cc2/C=C2/SC(=S)N(CCC(=O)O)C2=O)c(C)c1 | 11% | 46µM* | -63%[56.9 µM] | -9% | -10% | 2 | u | 35µM*
CC1=NOC(=O)/C1=C/c1ccc(-c2ccc(Cl)cc2)o1 | 4% | x | x | x | x | x | x | x
COc1ccc(/C=N\NC(=O)c2ccccc2OC)cc1COc1c(F)c(F)c(F)c(F)c1F | -30% | 4% | -8% | 6% | 27%[57.1 µM] | x | x | x
CC1CCCCC1NC(=O)CN1c2cccc3cccc(c23)S1(=O)=O (stereo unspecified) | 6% | 2% | 0% | 20% | 0% | x | x | x
O=C(Nc1ccc(-c2nc3ccccc3o2)cc1)c1ccc(N2C(=O)C3C4C=CC(C4)C3C2=O)cc1 (stereo unspecified) | 7% | 4% | -15% | 147% | 70% | x | x | x
Cc1ccc(C2C3CSCC=C3C(C#N)=C(N)C2(C#N)C#N)cc1 (stereo unspecified) | -5% | u | -13% | 9% | u | 0 | -6% | 40µM*
SMILES | Eya2 phos inh | IDH1 R132H inh | RGS4 inh | TrxR1 substrate | TrxR1 inh | Resorufin autofl | WT IDH1 inh | IDH1 R132H conf
Cc1cc(C)cc(N(C(=O)CNC(=O)c2ccco2)C(C(=O)NC2CCCCC2)c2cccnc2)c1 (stereo unspecified) | -4% | u | 1% | 7%[0.0914 µM] | 19%[57.1 µM] | -2 | 0% | u
CS(=O)(=O)c1ccc(C(=O)OCc2nnc(-c3ccccc3)o2)cc1[N+](=O)[O-] | -3% | u | -29% | 5% | 1µM* | -4 | 9% | 25µM*
Cc1cc(C)cc(N(CC(=O)Nc2ccc(C(F)(F)F)cc2)S(=O)(=O)c2c(C)[nH]c(=O)[nH]c2=O)c1 | -2% | 10µM*! | 30% | -14% | -13% | 8 | 45µM* | 32µM*
COc1ccc(N(C(=O)c2cnccn2)C(C(=O)NC2CCCCC2)c2ccccc2)cc1 (stereo unspecified) | -3% | u | -1% | -5% | -1% | -8 | 3% | 35µM*
COc1ccc(CNC(=O)C(c2ccncc2)N(C(=O)Cc2cccs2)c2ccccc2)cc1 (stereo unspecified) | -2% | -9% | 10% | 8%[57.1 µM] | 9%[57.1 µM] | x | x | x
CCc1ccc(N(C(=O)c2ccco2)C(C(=O)NC2CCCC2)c2ccco2)cc1 (stereo unspecified) | x | u | -49% | -1% | 3% | -7 | -7% | 40µM*
O=C(c1ccc(NS(=O)(=O)c2ccccc2)cc1)N1CCOCC1 | -3% | -2% | 16% | 4%[57.1 µM] | 7%[57.1 µM] | x | x | x
CCS(=O)(=O)c1ncc(Cl)c(C(=O)Nc2ccc(C)cc2)n1 | -3% | -6% | u | 8% | u | x | x | x
CCOC(=O)c1oc2ccccc2c1NC(=O)c1ccco1 | 0% | -14% | 40% | -2% | 5% | x | x | x
COc1ccc(Br)cc1CN(C)C(=O)c1ccccc1SCC(=O)N1CCCC1 | x | 46µM* | -5% | 5%[57.1 µM] | 15%[57.1 µM] | -2 | 9% | 35µM*
CCOC(=O)CSC1=NC(=O)/C(=C/c2ccc(OC)cc2)S1 | 1% | 52µM* | u | -13% | 16µM* | 2 | u | 45µM*
O=c1cc(-c2ccccc2)oc2cc(OCc3ccccc3)cc(O)c12 | -3% | 4% | -12% | -2%[57.1 µM] | 27%[57.1 µM] | x | x | x

From PubChem
